Screening data (PubChem)
YB-1 expression: YB-1 expression inhibition; U2OS, qRT-PCR YB-1 vs CDIP delta delta Cp, 16 h; stronger effect = higher value; zero = DMSO, each unit about twofold; delta delta Cp (YB-1 minus CDIP) (test concentration not listed); 0.37% of 30,000 active; AID 434959;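 active means delta delta Cp rounded down to an integer at or above 3, about 3 SD of DMSO wells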;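 further: higher means less YB-1 transcript or more CDIP transcript relative to DMSO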
U2OS ROS induce: raises reactive oxygen species in U2OS cancer cells; U2OS ROS induction, H2DCF-DA fluorescence; ROS induction (% of piperlongumine), % at 10 µM; 2% of 46,000 active; in the data active means ROS induction above about 79%, passing the limit was not always enough; inconclusive means no clear call, values can overlap the other calls;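 further: 0% = DMSO vehicle median and 100% = reference compound median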
An asterisk follows results filed as active; ? = inconclusive; nt = no result shown. This is a sample that favours compounds with a hit; in the whole collection about 2.1% have one here.

SMILES | YB-1 expression | U2OS ROS induce
C=C1C(=O)O[C@@H]2C3O[C@]3(C)CC/C=C(/C)CC[C@@H]12 (stereo partly specified) | -0.016 | 92*
O=C1O[C@H](c2ccccc2)[C@H](c2ccccc2)N2[C@H]1[C@@H](C(=O)N1CCN(c3ncccn3)CC1)[C@]1(C(=O)Nc3ccc(C#CC4(O)CCCCCC4)cc31)[C@H]2c1ccc(OCCO)cc1 | -0.033 | 25
CCC(Sc1nc(Nc2ccc(F)cc2)c2ccccc2n1)C(=O)Nc1ccc2c(c1)OCO2 (stereo unspecified) | nt | 118*
C[C@H]1CN([C@@H](C)CO)C(=O)CCCn2nncc2CO[C@H]1CN(C)Cc1ccc(-c2ccccc2)cc1 | -0.4 | 15
CCOC(=O)CSc1ncc(-c2ccccc2)nn1 | nt | -4
C[C@@H]1CN([C@@H](C)CO)C(=O)Cc2cc(NS(=O)(=O)c3ccc(F)cc3)ccc2O[C@@H]1CN(C)Cc1ccc(C(F)(F)F)cc1 | 0.017 | 28
C[C@@H]1CCCCO[C@H](CN(C)Cc2ccc(C(F)(F)F)cc2)[C@@H](C)CN([C@H](C)CO)C(=O)c2cc(NC(=O)C3CCCCC3)ccc2O1 | -0.5 | 87*
COc1ccc(S(=O)(=O)N(C)C[C@H]2Oc3ccc(NC(=O)Nc4ccc(F)cc4)cc3C(=O)N([C@@H](C)CO)C[C@H]2C)cc1 | 0.12 | 8
C[C@@H]1CN([C@H](C)CO)C(=O)c2cccc(NC(=O)CCCCCC(=O)Nc3ccccc3N)c2O[C@@H]1CN(C)CC1CC1 | -0.0057 | -4
C=C1CCC(O)/C(C)=C\CC(C(C)C)C(OC2OC(COC(C)=O)C(O)C(O)C2O)C1 (stereo unspecified) | 1.3 | -6
CCCCN1C(C)=NC(C(F)(F)F)(C(F)(F)F)C2=C1CC(C)(C)CC2=O | -0.27 | 120*
C[C@H]1CN([C@@H](C)CO)C(=O)Cc2cc(NS(=O)(=O)c3cn(C)cn3)ccc2O[C@@H]1CN(C)Cc1ccncc1 | -0.27 | 79*
C=CCNC(=O)[C@H]1[C@@H]2C(=O)O[C@@H](c3ccccc3)[C@@H](c3ccccc3)N2[C@@H](c2ccccc2OCCO)[C@]12C(=O)N(C(=O)OCCOC)c1ccc(C#CCC(C(=O)OC)C(=O)OC)cc12 | 0.044 | 179*
C[C@@H]1CN([C@@H](C)CO)C(=O)c2cccc(NC(=O)CCCCCC(=O)Nc3ccccc3N)c2O[C@H]1CN(C)Cc1ccccc1 | -0.24 | 53
Cn1c(-c2nonc2NC(=O)c2ccccc2Br)nc2ccccc21 | nt | 102*
FC(F)(F)c1cc(Oc2ccc(Cl)cc2)c2cc(Cl)ccc2n1 | nt | -2
COC(=O)CCCCCCC(=O)N/N=C/c1c(F)c(F)c(F)c(F)c1F | 0.03 | 266*
COc1ccc(-c2nc3ccccc3s2)cc1 | -0.054 | -5
CC(=O)N[C@H]1[C@H](Oc2nc3cc(C)ccc3o2)O[C@H](CO)[C@@H](O)[C@@H]1O | nt | -19
O=C1N=c2ccccc2=C1c1sc(N2CCOCC2)nc1O | nt | 0
O=c1ccnc(SCc2ccc(Cl)cc2)[nH]1 | -0.29 | 49
O=S(=O)(NCC1CCN(Cc2cccc(OCCO)c2)CC1)c1ccc(Cl)c(Cl)c1 | 0.4 | 123*
COC(=O)COc1cccc(NC(=O)c2ccccc2F)c1 | nt | 3
COC(CNC(=O)c1cc2c(s1)-c1ccccc1OC2)OC | nt | -13
C[C@H](CO)N1C[C@H](C)[C@H](CN(C)S(=O)(=O)c2ccc(F)cc2)Oc2ccc(NC(=O)Nc3ccc(F)cc3)cc2CC1=O | 0.76 | -4
SMILES | YB-1 expression | U2OS ROS induce
C[C@H](CO)N1C[C@H](C)[C@H](CN(C)C(=O)Nc2cccc3ccccc23)Oc2ncc(-c3cccc(F)c3)cc2C1=O | -0.27 | 60
CCOC(=O)c1cnc2ccc(OCC)cc2c1NC(C)CC (stereo unspecified) | -0.39 | 42
OCCN(C=NC1=NN(c2ccccc2)CC1)CCO | nt | -7
CCc1ccc2[nH]c(C(=O)NCc3ccccc3)cc2c1 | nt | -6
O=C(c1ccccc1)N1Cc2ccccc2[C@H]2OC(c3ccc(OCCCO)cc3)=N[C@@]2(Cc2ccccc2)C1=O | -0.23 | 36
COC(=O)CCCCCCC(=O)N/N=C/c1ccc(F)cc1 | 0.096 | 16
Cc1nc(-c2ccccc2)sc1C(=O)C1C(=O)C(=O)N(CCCN2CCOCC2)C1c1ccco1 (stereo unspecified) | nt | 19
C[C@@H]1CN([C@H](C)CO)C(=O)Cc2cc(NS(=O)(=O)c3cn(C)cn3)ccc2O[C@@H]1CN(C)Cc1ccc(Oc2ccccc2)cc1 | -0.26 | 80*
CN1C2=C(C(=O)CC(C)(C)C2)C(c2ccccc2OCC(=O)Nc2ccc(F)cc2)C2=C1CC(C)(C)CC2=O | nt | 134*
Cc1nn(CCCC(=O)N2CCCC2)c(=O)c2c1sc1ccccc12 | nt | 8
CCOC(=O)c1ccc2c(c1)sc1nc(-c3ccc(C)cc3C)cn12 | nt | 9
CCc1cc(OCCSc2nc(C)cc(=O)[nH]2)ccc1Cl | nt | 7
CN(C(=O)CN1N=C(c2ccc(Cl)cc2)CCC1=O)c1ccccc1 | nt | -11
CCOC(=O)c1cnc2c(ccc3ccccc32)c1NCc1ccco1 | nt | 26
O=C(NCc1cccnc1)c1cnn2c(C(F)F)cc(C3CC3)nc12 | nt | 18
C[C@@H]1CCCCO[C@@H](CN(C)S(=O)(=O)c2ccc(F)cc2)[C@@H](C)CN([C@H](C)CO)C(=O)c2cc(NC(=O)Nc3ccc(F)cc3)ccc2O1 | -0.77 | 7
C[C@H](CO)N1C[C@H](C)[C@H](CN(C)S(=O)(=O)c2ccc(Cl)cc2)Oc2ccc(NC(=O)c3ccncc3)cc2CC1=O | 0.2 | 102*
Cn1nccc1C(=O)NCCN1C(=O)OC2(CCCCC2)C1(C)O (stereo unspecified) | nt | -9
COCCOC(=O)N1C(=O)[C@@]2(c3ccccc31)[C@H](c1ccccc1OCCO)N1[C@H](c3ccccc3)[C@H](c3ccccc3)OC(=O)[C@H]1[C@@H]2C(=O)N1CCc2cc(OC)c(OC)cc2C1 | 0.23 | 214*
C[C@@H]1CN([C@H](C)CO)C(=O)Cc2cc(NC(=O)NC3CCCCC3)ccc2O[C@@H]1CN(C)Cc1ccc(-c2ccccc2)cc1 | 0.21 | 98*
CC(=O)NCCNc1nc2c(-c3ccc(Cl)cc3)nnn2c2ccccc12 | nt | 33
C/C(CCc1oc2ccccc2c1-c1ccc(C)o1)=N\O | 0.23 | 6
COC(=O)C[C@H]1C(C)(C)[C@@H](OC(C)=O)[C@@H]2CC3=C4CC(=O)O[C@@H](c5ccoc5)[C@]4(C)CCC3[C@@]1(C)C2=O (stereo partly specified) | -0.096 | 20
CC(=O)OC[C@H]1O[C@@H](Oc2cc(OC(C)=O)c3c(=O)cc(-c4ccc(OC(C)=O)cc4)oc3c2)[C@H](OC(C)=O)[C@@H](OC(C)=O)[C@@H]1OC(C)=O | -0.013 | 246*
C[C@H]1CN([C@@H](C)CO)C(=O)c2cc(NC(=O)C3CCCCC3)ccc2O[C@@H]1CN(C)Cc1ccc(Oc2ccccc2)cc1 | 0.13 | 89*
O=C(c1nc2ccccc2[nH]1)N1CCOCC1 | nt | -6
Cc1nn(-c2ccccc2)nc1CNS(=O)(=O)c1c(C)noc1C | nt | -7
C[C@H]1CN([C@@H](C)CO)C(=O)Cc2cc(NC(=O)Cc3ccccc3)ccc2O[C@@H]1CN(C)CC1CCCCC1 | 0.032 | 108*
CN(/N=C/c1ccccc1)C1=NS(=O)(=O)c2ccccc21 | 0.073 | 96*
